According to PubChem BioAssay AID504799 (The Scripps Research Institute Molecular Screening Center, 2011):
The list shows a part of the results. A number with no mark means an inactive call. Active and inactive are the calls of the source.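 How the source made its calls: active means mean activation over triplicate runs exceeds the adjusted cutoff derived for the parent primary screen (cut at about 19% in these data); inactive means the rest.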

Test: fluorescence polarization artefacts, Cy5-IP20 alone – biochemical, triplicate, artefact control for PKA-R1A activator project, confirmation (AID 504799);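 further: no PKA protein present so any polarization rise reflects compound interference; 0% = tracer peptide mix alone and 100% = mix with added PKA catalytic subunit; higher means stronger polarization artifact and likely false positive in parent screen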
Details: Cy5-IP20 peptide alone, fluorescence polarization artifact counterscreen; at 11.4 µM; active compounds read high

Compound | activation
CCOc1cc(C(=O)Nc2c(C)ccc3nsnc23)cc(OCC)c1OCC | 3.5%
O=C(Nc1ccc2c(c1)[C@@H]1C[C@@H](CC(=O)N3CCCCC3)O[C@@H](CO)[C@@H]1O2)NC1CCCCC1 | 3.18%
COc1ccc(CNc2nnnn2C)cc1 | 3.5%
CCC(Oc1ccccc1C)C(=O)Nc1ccc(S(=O)(=O)Nc2cc(C)on2)cc1 (stereo not given) | 2.96%
COc1ccccc1N1CC(C(=O)Nc2nnc(SCC(=O)NC(C)C)s2)CC1=O (stereo not given) | -0.21%
COc1ccc(NC(=O)c2ccc(C#CC(C)(C)O)cc2)cc1 | -2.01%
CCCC(=O)Nc1ncnc2c1ncn2[C@@H]1O[C@@H]2OP(=O)(O)OC[C@H]2[C@H]1OC(=O)CCC | 0.15%
Cc1ccc2nc3c(cc(C(=O)NCCc4ccccc4)c(=N)n3CC3CCCO3)c(=O)n2c1 (stereo not given) | 4%
N#Cc1ccccc1CN1C(=O)S/C(=C/c2cccn2-c2cccc(C(=O)O)c2)C1=O | 19.3% (active)
CN(C(=O)CSc1nnc(Nc2ccccc2)s1)C1CCS(=O)(=O)C1 (stereo not given) | 0.22%
